From PubChem
A selection: hits, their analogues and other compounds. The true share with any hit is near 2.2%.
miR122 inh – blocks miR-122 activity in Huh7 sensor cells | Huh7 miR-122 Renilla luciferase sensor, 48 h; neutral wells = 0, positive control = 100 | activation (reporter increase), % at 12.5 µM | 340,000 tested, 0.3% active;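 active = mean replicate activation score at least 90 and every replicate individually at or above 90; inconclusive = only one of the two criteria met; inactive = neither criterion met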;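 note: higher luciferase means less miR-122 activity so hits act as miR-122 inhibitors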
PGC1a acetyl inh – PGC1a acetylation modulation, inhibitor mode. U2OS PGC1a acetylation, AlphaScreen anti-acetyl-lysine; with virally co-expressed GCN5 acetyltransferase. inhibition, % at 15.6 µM. 350,000 tested, 0.17% active;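 active = every replicate shows inhibition of at least 40%; inconclusive = mean inhibition at least 40% but some replicate below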;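 note: 0% = neutral control wells and 100% = positive control wells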
DENV2 CPE rescue – protects cells from dengue virus 2 cytopathic effect; DENV2-infected cells, cytopathic effect rescue, plate reader; CPE inhibition, % at 9.99 µM; 350,000 tested, 1.7% active; AID 651640; in the data active = CPE inhibition above about 20%, passing the limit was not always enough; inconclusive = no clear call, values can overlap the other calls; tested in BHK-21 cells;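 note: 0% = median of neutral control wells and 100% = median of positive control wells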
C2C12 statin – suppression of simvastatin myotoxicity; C2C12 myotubes + simvastatin, ATP luminescence, 48 h; scaled: DMSO 0, geranylgeraniol control 100; rescue of ATP level, % at 7.49 µM; 330,000 tested, 0.78% active;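 active = mean ATP rescue above about 67%, or every replicate alone reaching that limit, limit read from the data, passing the limit was not always enough; inconclusive = no clear call, values can overlap the other calls; inactive = mean under the limit and some replicate under it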;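 note: myotubes were challenged with 10 µM simvastatin during compound exposure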
PvdQ inh – P. aeruginosa PvdQ acylase inhibition; AID 488965; 340,000 tested, 0.063% active; purified PvdQ acylase, fluorescence plate reader; inhibition, % at 10 µM; in the data active = inhibition above about 30%, passing the limit was not always enough; inconclusive = no clear call, values can overlap the other calls;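 note: 0% = vehicle neutral wells and 100% = reference inhibitor wells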
* = called active by the depositor; ? = inconclusive; / = no result given; [ ] = another dose, or the depositor's remark.

SMILES	miR122 inh	PGC1a acetyl inh	DENV2 CPE rescue	C2C12 statin	PvdQ inh
CCOc1ccc2nc(NCCNC(=O)Nc3ccccc3)c(C#N)cc2c1	-21.6	64.2*	/	-10.6	-6.8
C[C@@H]1CCCCO[C@H](CN(C)CC2CCCCC2)[C@@H](C)CN([C@H](C)CO)C(=O)c2cc(NC(=O)CCC(F)(F)F)ccc2O1	7.2[16.7 µM]	-0.8	52.2*	/	/
O=C(CC1CC1)N[C@H]1C[C@@H]2O[C@H](CO)CC[C@@H]2O[C@@H]1CCc1ccc(C#Cc2ccccc2)cc1	/	-7.4	28.2*	/	/
O=C(C1CCC1)N1CC(=O)N2[C@H](CO)[C@H](c3ccc(C#Cc4cccc(F)c4)cc3)[C@H]2C1	/	-5.6	2.6	/	/
N#C[C@H]1[C@H](c2ccccc2C2=CCCCC2)[C@@H](CO)N1S(=O)(=O)c1cccc(F)c1	/	-24.8	31.2*	/	/
CN(C)CC(=O)N[C@@H]1CC[C@@H](CCn2cc(C3CCCCC3)nn2)O[C@H]1CO	-7.8[16.7 µM]	2.5	24.1*	-2.1	/
CCC(=O)N1C[C@H](C)[C@H](OC)CN(C)C(=O)c2cc(NC(=O)COC)ccc2OC[C@H]1C	/	0.9	20.7*	-12.3	/
Cc1ccc2nc(-c3ccc(NS(=O)(=O)c4ccc(F)cc4)cc3)sc2c1	10.5	-1.9	/	/	30.2*
Cc1cccc(N(CC(=O)NC2CC2)S(=O)(=O)c2ccc(Cl)cc2)c1	/	/	49.6*	1.2	-13.9
COc1ccc2c3c([nH]c2c1)[C@H](CO)N(C(=O)c1ccccc1)CC31CN(S(=O)(=O)c2cccs2)C1	/	-13.1	82.1*	/	/
COc1ccc2sc(-c3ccc(N(C)C)cc3)c(C#CCCO)c2c1	-2.0	-32.4	26.4*	3.1	-12.2
CCC(=O)N1CC2(CCN(Cc3ccncc3)CC2)c2c(n(C)c3cc(OC)ccc23)[C@@H]1CO	/	-5.8	-9.1	/	/
Cc1noc(C)c1S(=O)(=O)N(C)C[C@@H]1OCCCC[C@H](C)Oc2ccc(NS(=O)(=O)c3ccc(Cl)cc3)cc2C(=O)N([C@H](C)CO)C[C@@H]1C	-11.0[16.7 µM]	-18.1	?	/	/
Cc1c(C)c2ccc(OCC(=O)N(C)C)c(C)c2oc1=O	-3.4	-14.3	/	97.9*	-12.4
O=S1c2ccccc2Oc2ccccc21	-0.4	-4.8	-1.5	/	5.5
COc1ccc(Cl)cc1C(=O)n1nc(C)cc1C	1.1	6.0	/	106.8*	-5.8
O=C(CCCN1C(=O)/C(=C/c2cccs2)SC1=S)Nc1cccnc1	/	9.4	5.1	/	12.9
O=C(N[C@@H]1CC[C@H](CCNS(=O)(=O)Cc2ccccc2)O[C@@H]1CO)c1ccc2c(c1)OCO2	/	-13.7	21.7*	19.9	/
CC1=NN(c2ccccc2)C(=O)/C1=C\C=C\c1ccccc1	-8.0	-22.6	-9.6	/	/
CN(C)c1ccc(Sc2ccc3nc(N)nc(N)c3c2)cc1	/	45.8*	-8.2	-6.7	/
Cc1ccccc1S(=O)(=O)NCC[C@@H]1CC[C@H](NC(=O)C2CC2)[C@H](CO)O1	/	-1.6	9.7	-1.2	/
COCC(=O)N1CCC2(CC1)CN(C(=O)NC1CCCC1)[C@@H](CO)c1c2c2ccc(OC)cc2n1C	/	11.3	19.5	/	/
C[C@@H]1CN([C@@H](C)CO)C(=O)c2cc(NS(C)(=O)=O)ccc2O[C@@H](C)CCCCO[C@H]1CN(C)Cc1ccc(C(F)(F)F)cc1	/	2.3	-14.3	/	/
O=C(C[C@H]1C[C@@H]2c3cc(NC(=O)Nc4ccc(C(F)(F)F)cc4)ccc3O[C@@H]2[C@H](CO)O1)NCc1ccc2c(c1)OCO2	1.6[16.7 µM]	2.0	-1.3	-17.6	/
COc1cc2cc(CCO)oc(=O)c2cc1OC	-1.9	-3.0	89.0*	-8.3	7.0
SMILES	miR122 inh	PGC1a acetyl inh	DENV2 CPE rescue	C2C12 statin	PvdQ inh
C[C@@H]1CCCCO[C@H](CN(C)C)[C@H](C)CN([C@@H](C)CO)C(=O)c2cc(N(C)C)ccc2O1	0.1[16.7 µM]	-1.8	0.7	1.8	/
C/C=C/c1ccc(C2[C@@H]3CN(S(=O)(=O)c4cn(C)cn4)C[C@H]2N3)cc1 (stereo not given in full)	/	5.9	?	/	/
CCOC(=O)c1sc(Nc2nc3c(OC)cccc3s2)nc1C	6.6	-4.1	/	106.2*	6.9
CN1C(=O)c2cc(NC(=O)c3ccc(F)cc3)ccc2OC[C@H]2O[C@H](CC(=O)NCC3CC3)CC[C@H]21	5.2[16.7 µM]	-2.2	-3.4	-9.1	/
CCCn1c(NC(=O)c2ccco2)nc2ccccc21	40.8	4.4	/	102.3*	-6.6
Cc1ccccc1CS(=O)(=O)c1nnc([C@H](Cc2ccccc2)NC(=O)OC(C)(C)C)o1	-6.2	54.9*	1.2	-619.0	-3.7
CN(C)C(=O)c1cccc(-c2ccccc2[C@@H]2[C@H](C#N)N(C(=O)C3CCCCC3)[C@H]2CO)c1	/	6.4	73.1*	/	/
CCCCS(=O)(=O)/C=C\C1C2C=CC(C2)C1S(=O)(=O)CCCC (stereo not given)	2.6	-34.3	/	/	-16.8
CCC(=O)Nc1ccc2c(c1)OC[C@@H](C)NC[C@H](C)[C@@H](OC)CN(C)C2=O	0.8[16.7 µM]	/	27.7*	8.8	/
COc1ccc2c3c([nH]c2c1)[C@@H](CO)N(C(=O)c1cnccn1)CC31CCN(S(C)(=O)=O)CC1	/	-0.8	33.7*	/	/
C[C@@H]1CN([C@@H](C)CO)C(=O)c2cc(-c3cccnc3)cnc2O[C@H]1CN(C)C(=O)C1CCCCC1	5.3[16.7 µM]	9.6	/	19.1	/
Cc1cc(C)n(-c2nnc(Cl)c3ccccc23)n1	/	-46.1	22.9*	/	0.8
C[C@@H]1CN([C@H](C)CO)C(=O)c2cc(NC(=O)Nc3cccc4ccccc34)ccc2O[C@@H]1CN(C)Cc1ccc(C(=O)O)cc1	1.6[16.7 µM]	0.5	/	0.3	/
C[C@@H]1CCCCO[C@@H](CN(C)Cc2ccccc2)[C@@H](C)CN([C@H](C)CO)C(=O)c2cc(NS(=O)(=O)c3ccc(Cl)cc3)ccc2O1	0.4[16.7 µM]	-0.9	-9.8	/	/
C[C@@H]1CN([C@H](C)CO)C(=O)Cc2cc(NC(=O)Nc3cccc4ccccc34)ccc2O[C@H]1CN(C)CC1CCCCC1	-1.7[16.7 µM]	4.0	-1.7	75.0*	/
C[C@@H]1CN([C@H](C)CO)C(=O)c2cc(NS(=O)(=O)c3cccs3)ccc2O[C@@H]1CN(C)C(=O)NC1CCCCC1	-6.4[16.7 µM]	6.0	0.2	15.5	/
NC1=NC(=O)C(=Cc2ccccc2)S1	/	/	30.0*	/	3.6
C[C@@H]1CN([C@H](C)CO)C(=O)c2cc(NC(=O)c3ccncc3)ccc2O[C@@H](C)CCCCO[C@H]1CN(C)C(=O)c1ccncc1	-2.8[16.7 µM]	0.7	1.1	/	/
CCN(CC)C(=O)CSc1nnc([C@H](CCSC)NC(=O)OC(C)(C)C)o1	-9.1	-15.1	/	143.2*	-5.6
C[C@@H]1CCCCO[C@H](CN(C)C(=O)NC2CCCCC2)[C@H](C)CN([C@@H](C)CO)C(=O)c2cc(NS(=O)(=O)c3cccs3)ccc2O1	1.5[16.7 µM]	-13.9	-2.8	91.5*	/
O=C(C[C@@H]1C=C[C@@H](NC(=O)Nc2ccc(C(F)(F)F)cc2)[C@H](CO)O1)NCc1cccc(F)c1	12.4[16.7 µM]	3.3	6.2	-20.3	/
C[C@@H]1CN([C@H](C)CO)S(=O)(=O)c2ccc(C#Cc3ccccc3)cc2O[C@H]1CN(C)S(C)(=O)=O	5.2[16.7 µM]	2.0	2.3	-23.2	/
